Here are results for 30 molecules from PubChem BioAssay AID602137 (NMMLSC, 2011).

This assay is described as follows: GST-GSH bead binding interference, SAR follow-up, counter-screen for Rab7 GTPase inhibitor project, biochemical, flow cytometry beads, round 1 (AID 602137). For orientation: A counterscreen serves to expose hits that act by an unwanted route or on another target.

Calls of active or inactive are those of the source.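 Rule for the calls: active = EC50 at most 10 µM with percent response changing by at least 30% across doses, from a valid fit; inactive = the rest.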

With `CC1(C)Cc2c(sc(NC(=O)Cc3ccccc3)c2C(=O)O)CO1`, the outcome was inactive.

Take `CCOC(=O)c1c(N)sc2ccccc12`: the call was inactive.

Turning to `COc1ccc(C2CC(c3ccccc3)=NN2c2ccc(S(N)(=O)=O)cc2)cc1` (stereo not given), the call was inactive.

On to `COc1ccc(C(=O)NC(=S)Nc2sc3c(c2C(=O)O)CC(C)(C)OC3)cc1`, for which the result was inactive.

Consider `O=C(NC(=S)Nc1sc2c(c1C(=O)O)CCOC2)c1ccccc1`, for which the result was inactive.

As to `Cc1ccc(Nc2nc3sc4c(c3c(=O)o2)CCN(C)C4)cc1`, the molecule was called inactive.

`CCOC(=O)c1c(NC(=S)Nc2ccccc2)sc2c1CC(C)(C)OC2`: the outcome was inactive.

As to `COC(=O)c1c(N)sc2c1CC(C)(C)OC2`, the call was inactive.

As for `CC1(C)Cc2c(sc(NC(=S)NC(=O)c3ccccc3Br)c2C(=O)O)CO1`, the result was inactive.

For the molecule `COC(=O)c1c(NC(=S)NC(=O)c2ccccc2)sc2c1CC(C)(C)OC2`, the outcome was inactive.

Take `CC1(C)CCc2sc(NC(=S)NC(=O)c3ccccc3)c(C(=O)O)c2C1`: the molecule was called inactive.

Consider `CC1(C)Cc2c(sc(NC(=S)NC(=O)c3cccc(Br)c3)c2C(=O)O)CO1`, for which the molecule was classed as inactive.

Regarding `CC1(C)Cc2c(sc(NC(=S)NC(=O)c3ccccc3)c2C(=O)O)CO1`, the molecule was classed as inactive.

As to `CC1(C)Cc2c(sc(NC(=S)NC(=O)c3cccc(F)c3)c2C(=O)O)CO1`, the outcome was inactive.

Take `Cc1ccc(NC(=O)Nc2sc3c(c2C(=O)O)CCN(C)C3)cc1`: the molecule was classed as inactive.

On to `CC1Cc2c(sc(NC(=S)NC(=O)c3ccccc3)c2C(=O)O)CO1` (stereo not given), for which the outcome was inactive.

For `CC(C)(C)OC(=O)c1c(NC(=S)NC(=O)c2ccccc2)sc2c1CCOC2`, the molecule was classed as inactive.

For the molecule `NS(=O)(=O)c1ccc(N2N=C(c3ccccc3)CC2c2ccccc2)cc1` (stereo not given), the result was inactive.

Consider `COc1cccc(C(=O)NC(=S)Nc2sc3c(c2C(=O)O)CC(C)(C)OC3)c1`, for which the result was inactive.

As to `CN1CCc2c(sc(NC(=O)Nc3ccc(F)cc3)c2C(=O)O)C1`, the molecule was classed as inactive.

`CCOC(=O)c1c(NC(=O)Nc2ccc(F)cc2)sc2c1CCN(C)C2`: the result was inactive.

With `CN1CCc2c(sc3nc(Nc4ccc(F)cc4)oc(=O)c23)C1`, the result was inactive.

For the molecule `CCOC(=O)c1c(NC(=O)Nc2ccc(C)cc2)sc2c1CCN(C)C2`, the molecule was called inactive.

For `CCOC(=O)c1c(NC(=S)NC(=O)c2ccccc2)sc2ccccc12`, the result was inactive.

Take `CC1(C)Cc2c(sc(NC(=S)NC(=O)c3ccccc3F)c2C(=O)O)CO1`: the call was inactive.

On to `CC1(C)Cc2c(sc(NC(=S)NC(=O)c3ccc(Br)cc3)c2C(=O)O)CO1`, for which the result was inactive.

On to `CC1(C)Cc2c(sc(NC(=S)Nc3ccccc3)c2C(=O)O)CO1`, for which the molecule was called inactive.

As to `CC1(C)Cc2c(sc(NC(=O)NC(=O)c3ccccc3)c2C(=O)O)CO1`, the outcome was inactive.

For `O=C(C#Cc1ccccc1)c1cccc([N+](=O)[O-])c1`, the call was inactive.

On to `CCOC(=O)c1c(NC(=O)NC(C)(C)C)sc2c1CCN(C)C2`, for which the result was inactive.
